Numbering of substitutions follows the chain as printed.

The first assay concerns the target T1, SALL4 ZFC4 WT (HT-SELEX) (Mus musculus, UniProt Q8BX22 870-940).
T1 sequence: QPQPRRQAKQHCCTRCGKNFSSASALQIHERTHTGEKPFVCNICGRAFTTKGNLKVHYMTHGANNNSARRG
The assay can be described thus: HT-SELEX; high values mean tight binding. As to conditions: protein: recombinant; vector His6-GST; dsDNA, one strand shown. The gist of the method: (§1)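 DNA from a random library (1.5 µg in the first cycle, 200 ng afterwards) was incubated with purified recombinant mouse SALL4 zinc finger cluster 4, residues 870–940 (1 µg), for 10 min at room temperature in 100 µl buffer: 10 mM Tris–HCl pH 7.5, 50 mM NaCl, poly(dI-dC), DTT. Bound complexes were pulled down on Ni2+ beads, washed and PCR-amplified, and the selection was repeated for up to 6 cycles in triplicate. MiSeq reads were scanned for 6-mers, and binding signal is each canonical k-mer's read fraction as fold change over the initial random library.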
For the sequence AATAAC, the binding signal came to 2.58 ± 0.181 fold-change vs cycle 0.

Turning to CTTGGA, the binding signal was 0.806 ± 0.0506 fold-change vs cycle 0.

On to ACTAGC, for which the binding signal turned out to be 0.648 ± 0.0227 fold-change vs cycle 0.

ATGTTG: the binding signal came to 1.2 ± 0.026 fold-change vs cycle 0.

Regarding AACGCA, the binding signal is 0.504 ± 0.0712 fold-change vs cycle 0.

Turning to AGACAC, the binding signal came to 0.683 ± 0.0462 fold-change vs cycle 0.

Take CTGGAC: the binding signal is 0.396 ± 0.0407 fold-change vs cycle 0.

Consider AGGGGA, for which the binding signal amounted to 0.532 ± 0.0414 fold-change vs cycle 0.

In the case of CCTGCA, the binding signal was 0.34 ± 0.0217 fold-change vs cycle 0.

Regarding CAACCG, the binding signal was determined as 0.334 ± 0.0164 fold-change vs cycle 0.

In the case of AACAAA, the binding signal turned out to be 1.75 ± 0.107 fold-change vs cycle 0.

For the sequence AACTCT, the binding signal was determined as 1.39 ± 0.0293 fold-change vs cycle 0.

Consider CATAGC, for which the binding signal came to 0.663 ± 0.0317 fold-change vs cycle 0.

As for AGACTG, the binding signal turned out to be 0.764 ± 0.0533 fold-change vs cycle 0.

GTAGTA: the binding signal came out at 1.29 ± 0.036 fold-change vs cycle 0.

Turning to CCCAGA, the binding signal turned out to be 0.431 ± 0.0214 fold-change vs cycle 0.

Turning to AGGAAG, the binding signal amounted to 0.939 ± 0.0254 fold-change vs cycle 0.

Consider GCTACC, for which the binding signal worked out at 0.35 ± 0.0217 fold-change vs cycle 0.

Take CCGTCA: the binding signal was found to be 0.358 ± 0.0271 fold-change vs cycle 0.

Turning to AATGTC, the binding signal was 1.08 ± 0.0855 fold-change vs cycle 0.

Consider CCTAAG, for which the binding signal was determined as 0.941 ± 0.0158 fold-change vs cycle 0.

As for CTAGGC, the binding signal worked out at 0.314 ± 0.00866 fold-change vs cycle 0.

Turning to AAAAGG, the binding signal was 1.08 ± 0.0719 fold-change vs cycle 0.

With ATTTCG, the binding signal was determined as 1.02 ± 0.0756 fold-change vs cycle 0.

Turning to CGAGTC, the binding signal is 0.379 ± 0.0123 fold-change vs cycle 0.

On to ATTCCA, for which the binding signal was 1.45 ± 0.0836 fold-change vs cycle 0.

Regarding CCATCG, the binding signal is 0.385 ± 0.00824 fold-change vs cycle 0.

TCGACA: the binding signal is 0.525 ± 0.0359 fold-change vs cycle 0.

GAATCA: the binding signal is 1.35 ± 0.0589 fold-change vs cycle 0.

Turning to ACTCAA, the binding signal turned out to be 1.26 ± 0.086 fold-change vs cycle 0.

On to CCACTA, for which the binding signal is 0.774 ± 0.0352 fold-change vs cycle 0.

Regarding ACAGGT, the binding signal was determined as 0.824 ± 0.0401 fold-change vs cycle 0.

Consider AGGACT, for which the binding signal stood at 0.864 ± 0.0148 fold-change vs cycle 0.

Regarding GTACTA, the binding signal is 1.24 ± 0.0382 fold-change vs cycle 0.

In the case of GTGTCA, the binding signal was 0.688 ± 0.0282 fold-change vs cycle 0.

In the case of AGTCTA, the binding signal was determined as 1.25 ± 0.0412 fold-change vs cycle 0.

For TCTGCA, the binding signal was 0.609 ± 0.0257 fold-change vs cycle 0.

For the sequence TCTAGA, the binding signal worked out at 1.32 ± 0.134 fold-change vs cycle 0.

Regarding CCGAAC, the binding signal turned out to be 0.325 ± 0.00544 fold-change vs cycle 0.

Consider ACCACC, for which the binding signal stood at 0.457 ± 0.039 fold-change vs cycle 0.

The target of the next assay is T2, SALL4 ZFC4 R900W (HT-SELEX) (Mus musculus, UniProt Q8BX22 870-940, R900W).
T2 sequence: T1 sequence with R31W
The assay can be described thus: HT-SELEX; high values mean tight binding. The following applies: protein: recombinant; vector His6-GST; dsDNA, one strand shown. The gist of the method: as §1
Consider AATAAC, for which the binding signal was 2.03 ± 0.114 fold-change vs cycle 0.

With CTTGGA, the binding signal came out at 0.948 ± 0.0291 fold-change vs cycle 0.

ACTAGC: the binding signal was determined as 0.764 ± 0.0235 fold-change vs cycle 0.

Regarding ATGTTG, the binding signal worked out at 1.29 ± 0.0687 fold-change vs cycle 0.

In the case of AACGCA, the binding signal stood at 0.544 ± 0.00766 fold-change vs cycle 0.

As for AGACAC, the binding signal is 0.821 ± 0.037 fold-change vs cycle 0.

Regarding CTGGAC, the binding signal turned out to be 0.495 ± 0.0552 fold-change vs cycle 0.

For AGGGGA, the binding signal worked out at 0.608 ± 0.0303 fold-change vs cycle 0.

CCTGCA: the binding signal was 0.407 ± 0.0271 fold-change vs cycle 0.

For CAACCG, the binding signal stood at 0.389 ± 0.015 fold-change vs cycle 0.

In the case of AACAAA, the binding signal stood at 1.8 ± 0.139 fold-change vs cycle 0.

For AACTCT, the binding signal amounted to 1.52 ± 0.0171 fold-change vs cycle 0.

Regarding CATAGC, the binding signal is 0.746 ± 0.0368 fold-change vs cycle 0.

As to AGACTG, the binding signal was found to be 0.926 ± 0.0316 fold-change vs cycle 0.

Consider GTAGTA, for which the binding signal worked out at 1.41 ± 0.0747 fold-change vs cycle 0.

Turning to CCCAGA, the binding signal was 0.51 ± 0.0216 fold-change vs cycle 0.

Consider AGGAAG, for which the binding signal was 1.172 ± 0.0114 fold-change vs cycle 0.

GCTACC: the binding signal was found to be 0.419 ± 0.0155 fold-change vs cycle 0.

As to CCGTCA, the binding signal came out at 0.431 ± 0.0281 fold-change vs cycle 0.

AATGTC: the binding signal is 1.21 ± 0.0715 fold-change vs cycle 0.

As for CCTAAG, the binding signal amounted to 1.05 ± 0.0579 fold-change vs cycle 0.

On to CTAGGC, for which the binding signal was determined as 0.38 ± 0.00705 fold-change vs cycle 0.

On to AAAAGG, for which the binding signal stood at 1.25 ± 0.064 fold-change vs cycle 0.

Regarding ATTTCG, the binding signal was 0.985 ± 0.0219 fold-change vs cycle 0.

CGAGTC: the binding signal was 0.4362 ± 0.00406 fold-change vs cycle 0.

With ATTCCA, the binding signal came to 1.44 ± 0.0779 fold-change vs cycle 0.

For CCATCG, the binding signal was 0.438 ± 0.0205 fold-change vs cycle 0.

In the case of TCGACA, the binding signal came to 0.609 ± 0.0106 fold-change vs cycle 0.

Consider GAATCA, for which the binding signal is 1.45 ± 0.0456 fold-change vs cycle 0.

For the sequence ACTCAA, the binding signal came out at 1.42 ± 0.0689 fold-change vs cycle 0.

Regarding CCACTA, the binding signal worked out at 0.855 ± 0.0167 fold-change vs cycle 0.

Take ACAGGT: the binding signal was 0.95 ± 0.0293 fold-change vs cycle 0.

Regarding AGGACT, the binding signal was 0.994 ± 0.0593 fold-change vs cycle 0.

GTACTA: the binding signal came out at 1.37 ± 0.098 fold-change vs cycle 0.

Turning to GTGTCA, the binding signal is 0.805 ± 0.0104 fold-change vs cycle 0.

Consider AGTCTA, for which the binding signal amounted to 1.41 ± 0.0887 fold-change vs cycle 0.

For the sequence TCTGCA, the binding signal turned out to be 0.678 ± 0.019 fold-change vs cycle 0.

In the case of TCTAGA, the binding signal was 1.49 ± 0.119 fold-change vs cycle 0.

For the sequence CCGAAC, the binding signal is 0.387 ± 0.0114 fold-change vs cycle 0.

On to ACCACC, for which the binding signal amounted to 0.514 ± 0.0309 fold-change vs cycle 0.

Another assay concerns the target T3, SALL4 ZFC4 G921D (HT-SELEX) (Mus musculus, UniProt Q8BX22 870-940, G921D).
T3 sequence: T1 sequence with G52D
The assay can be described thus: HT-SELEX; high values mean tight binding. As to conditions: protein: recombinant; vector His6-GST; dsDNA, one strand shown. The gist of the method: as §1
In the case of AATAAC, the binding signal came to 1.79 ± 0.168 fold-change vs cycle 0.

Consider CTTGGA, for which the binding signal stood at 0.984 ± 0.0463 fold-change vs cycle 0.

On to ACTAGC, for which the binding signal is 0.825 ± 0.0195 fold-change vs cycle 0.

As to ATGTTG, the binding signal was found to be 1.28 ± 0.0984 fold-change vs cycle 0.

On to AACGCA, for which the binding signal amounted to 0.669 ± 0.0225 fold-change vs cycle 0.

Turning to AGACAC, the binding signal came out at 0.923 ± 0.0183 fold-change vs cycle 0.

As to CTGGAC, the binding signal came to 0.584 ± 0.0722 fold-change vs cycle 0.

On to AGGGGA, for which the binding signal worked out at 0.671 ± 0.0432 fold-change vs cycle 0.

Take CCTGCA: the binding signal is 0.515 ± 0.0759 fold-change vs cycle 0.

Take CAACCG: the binding signal stood at 0.509 ± 0.0746 fold-change vs cycle 0.

As to AACAAA, the binding signal stood at 1.64 ± 0.143 fold-change vs cycle 0.

Turning to AACTCT, the binding signal was 1.47 ± 0.0843 fold-change vs cycle 0.

For the sequence CATAGC, the binding signal is 0.844 ± 0.0408 fold-change vs cycle 0.

As to AGACTG, the binding signal came out at 0.92 ± 0.0254 fold-change vs cycle 0.

As for GTAGTA, the binding signal was 1.33 ± 0.0906 fold-change vs cycle 0.

Take CCCAGA: the binding signal was 0.583 ± 0.0525 fold-change vs cycle 0.

As to AGGAAG, the binding signal turned out to be 1.11 ± 0.034 fold-change vs cycle 0.

GCTACC: the binding signal is 0.543 ± 0.0413 fold-change vs cycle 0.

With CCGTCA, the binding signal stood at 0.531 ± 0.0693 fold-change vs cycle 0.

For AATGTC, the binding signal is 1.22 ± 0.0672 fold-change vs cycle 0.

Turning to CCTAAG, the binding signal stood at 1.05 ± 0.0419 fold-change vs cycle 0.

As to CTAGGC, the binding signal turned out to be 0.509 ± 0.0429 fold-change vs cycle 0.

Turning to AAAAGG, the binding signal came out at 1.18 ± 0.0579 fold-change vs cycle 0.

Take ATTTCG: the binding signal came to 1.06 ± 0.0262 fold-change vs cycle 0.

Consider CGAGTC, for which the binding signal stood at 0.578 ± 0.0547 fold-change vs cycle 0.

Consider ATTCCA, for which the binding signal came to 1.38 ± 0.106 fold-change vs cycle 0.

In the case of CCATCG, the binding signal is 0.557 ± 0.0511 fold-change vs cycle 0.

With TCGACA, the binding signal was 0.731 ± 0.0296 fold-change vs cycle 0.

Take GAATCA: the binding signal came to 1.38 ± 0.0555 fold-change vs cycle 0.

ACTCAA: the binding signal was 1.35 ± 0.0924 fold-change vs cycle 0.

As for CCACTA, the binding signal was 0.895 ± 0.0113 fold-change vs cycle 0.

In the case of ACAGGT, the binding signal was 0.985 ± 0.0191 fold-change vs cycle 0.

Consider AGGACT, for which the binding signal came to 1.02 ± 0.0375 fold-change vs cycle 0.

Consider GTACTA, for which the binding signal was found to be 1.29 ± 0.0902 fold-change vs cycle 0.

Regarding GTGTCA, the binding signal was 0.881 ± 0.0197 fold-change vs cycle 0.

AGTCTA: the binding signal worked out at 1.37 ± 0.0788 fold-change vs cycle 0.

Take TCTGCA: the binding signal was 0.747 ± 0.0393 fold-change vs cycle 0.

Regarding TCTAGA, the binding signal was 1.41 ± 0.147 fold-change vs cycle 0.

Take CCGAAC: the binding signal was found to be 0.512 ± 0.0786 fold-change vs cycle 0.

Consider ACCACC, for which the binding signal was determined as 0.616 ± 0.0424 fold-change vs cycle 0.
